In test [1] the target is Cytochrome P450 1A2 (Homo sapiens) (UniProt P05177). The test can be described thus: p450-cyp1a2 (AID 410; calls by dose curve; note: potency is the fitted concentration of half-maximal effect). In a few lines: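 Human CYP1A2 (20nM) demethylated Luciferin-ME at its Km (100uM) in 100mM KPO4. After 10 min compound preincubation, NADPH regeneration ran the reaction 60 min at room temperature. Luciferin was read by luminescence, normalized to 57 uM furafylline.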

The target of test [2] is Glucocorticoid receptor (Homo sapiens) (UniProt P04150). The test can be described thus: GR-GFP Redistribution (AID 450;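 active = compounds whose dose series gives a full or clear partial fitted curve of increased nuclear translocation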; note: potency is the fitted concentration of half-maximal effect).
The target is the same in test [3]. Nature of the test: GR-EFC Redistribution (AID 451; calls by dose curve; note: potency is the fitted concentration of half-maximal effect). The settings on record: CHO-K1 GR-EFC translocation, beta-gal luminescence, 2 h. In a few lines: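 CHO-K1 cells stably expressing nuclear-localized β-gal enzyme acceptor and GR fused C-terminally to the enzyme donor fragment; ligand-driven nuclear translocation restores β-gal by complementation. Compounds titrated up to 46 uM final, 2 h at 37 °C; luminescence read.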

Test [4] has as its target Cytochrome P450 3A4 (Homo sapiens) (UniProt P08684). The test can be described thus: qHTS Assay for Activators of Cytochrome P450 3A4 (AID 885). Note: nearly all actives have a fitted effect of over 65% in size. An outline of the steps: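 20nM CYP3A4 + 25uM Luciferin-PPXE (=KM), 200mM KPO4; cpd 10 min RT; NADPH regen, 60 min RT; stop w/ detection buffer, 20 min; luminescence. Normalized to 57 uM ketoconazole.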
For test [5], the target named is Mitogen-activated protein kinase 10 (Mus musculus) (UniProt Q61831). Nature of the test: JNK3 AlphaScreen Assay (AID 530; active = well fitted curve in either direction with a large enough effect, not every such curve was filed as active;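 note: kinase came from lysate of stimulated human HepG2 cells; signal reports phosphorylation of biotinylated GST-cJun 1-79 at Ser73 with 10 µM ATP; series mostly up to about 57 µM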). In a few lines: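 JNK3 came from HepG2 lysates pre-activated with IL-1beta and TNF-alpha and phosphorylated biotinylated GST-cJun (1-79) at 10 uM ATP, pH 7.6, room temperature. Compounds were titrated. AlphaScreen signal used anti-phospho-cJun (Ser73) antibody.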

In test [6] the target is 3',5'-cyclic-AMP phosphodiesterase 4B (Homo sapiens) (UniProt Q07343). The test can be described thus: qHTS Assay for Inhibitors of PDE-IV (AID 607; active = well fitted activation curve with a large enough effect in the main read-out, with a control signal flat, not every such curve was filed as active). An outline of the steps:
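ACTOne HEK293 cells carry a modified cAMP-gated CNG channel and express endogenous PDE4; plated 1000 cells/well, compounds up to 22.9 uM final. Membrane-potential dye fluorescence (ex 535/em 590) was read; parental cells received 10 uM forskolin + 100 uM RO 20-1724.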
For orientation: qHTS replaces the single test concentration by a dilution series.

The target in test [7] is Cytochrome P450 2D6 (Homo sapiens) (UniProt P10635). Nature of the test: qHTS Assay for Inhibitors and Substrates of Cytochrome P450 2D6 (AID 891). Note: nearly all actives have a fitted effect of over 60% in size. Note: potency is the fitted concentration of half-maximal effect. In a few lines: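 Human CYP2D6 (5 nM) with 30 uM Luciferin-ME EGE (at Km) in 100 mM KPO4, compound preincubated 10 min, then NADPH regeneration system for 60 min at room temperature. Luciferin read by luminescence; normalized to 1.43 uM quinidine.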

The target of test [8] is Cytochrome P450 2C9 (Homo sapiens) (UniProt P11712). The test can be described thus: qHTS Assay for Inhibitors and Substrates of Cytochrome P450 2C9 (AID 883). Note: nearly all actives have a fitted effect of over 60% in size. Note: potency is the fitted concentration of half-maximal effect. An outline of the steps: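 Human CYP2C9 (10nM) hydroxylated Luciferin-H (100uM, at its KM) to luciferin in 25mM KPO4. Compound was preincubated 10 min at 37C, then NADPH regeneration started a 60 min reaction at 37C. Luminescence was read after detection reagent, normalized to 57uM sulphaphenazole.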

The target in test [9] is Cytochrome P450 3A4 (Homo sapiens) (UniProt P08684). The test can be described thus: qHTS Assay for Inhibitors and Substrates of Cytochrome P450 3A4 (AID 884). Note: nearly all actives have a fitted effect of over 50% in size. Note: potency is the fitted concentration of half-maximal effect. An outline of the steps: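 20 nM human CYP3A4 with 25 uM Luciferin-PPXE (at KM) in 200 mM KPO4, preincubated 10 min with compound; NADPH regeneration started a 60 min RT reaction. Luciferin detected by luminescence, normalized to 57 uM ketoconazole as full inhibition.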

Test [10] concerns the target Cytochrome P450 2C19 (Homo sapiens) (UniProt P33261). Nature of the test: qHTS Assay for Inhibitors and Substrates of Cytochrome P450 2C19 (AID 899). Note: nearly all actives have a fitted effect of over 60% in size. Note: potency is the fitted concentration of half-maximal effect. An outline of the steps: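 Human CYP2C19 (5nM) with Luciferin-H EGE at 10uM (its KM) in 50mM KPO4 was preincubated with compound for 10 min at 37C. NADPH regeneration started a 60 min 37C reaction. Luciferin was read by luminescence, normalized to 57uM ketoconazole.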

Test [11] addresses DNA dC->dU-editing enzyme APOBEC-3G (Homo sapiens) (UniProt Q9HC16). The test can be described thus: qHTS for inhibitors of Vif-A3G interactions: Validation (AID 588379). In a few lines: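 HeLa cells stably expressing Vif and A3G-eYFP, 700 cells/well, incubated overnight at 37 deg C, then exposed to compound overnight at 37 deg C. Inhibition of Vif-mediated degradation read as increased yellow fluorescence (Ex 488/Em 500-530) by laser-scanning cytometry.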

The target of test [12] is Luciferin 4-monooxygenase (Photinus pyralis) (UniProt P08659). The test can be described thus: Biochemical firefly luciferase enzyme assay for NPC (AID 624030).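 Note: purified P. pyralis luciferase at 10 nM with luciferin and ATP substrate; series mostly up to about 59 µM; nearly all actives have a fitted effect of over 70% in size.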 In a few lines: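 Counter-screen for direct inhibition of the luciferase enzyme by approved-drug library compounds, run at 10 nM enzyme in 50 mM Tris acetate (final). Luminescence was read within 5 min of enzyme-buffer addition and normalized to PTC124 versus DMSO (0%).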

Experimental findings from PubChem BioAssay (NCATS) are described below.

Values without a mark were called inactive. Inconclusive results are not listed. Calls of active or inactive are those of the source. Unless noted, calls come from the whole dose curve; as a rule, active = well fitted curve in the direction sought with a large enough effect; inconclusive = small, poorly fitted or top-dose-only effect, or another doubt; inactive = no such curve, though single readings can be large; an effect the other way counts as inactive or inconclusive.

Sequence of DNA dC->dU-editing enzyme APOBEC-3G (Homo sapiens) (Q9HC16 whole entry, looked up): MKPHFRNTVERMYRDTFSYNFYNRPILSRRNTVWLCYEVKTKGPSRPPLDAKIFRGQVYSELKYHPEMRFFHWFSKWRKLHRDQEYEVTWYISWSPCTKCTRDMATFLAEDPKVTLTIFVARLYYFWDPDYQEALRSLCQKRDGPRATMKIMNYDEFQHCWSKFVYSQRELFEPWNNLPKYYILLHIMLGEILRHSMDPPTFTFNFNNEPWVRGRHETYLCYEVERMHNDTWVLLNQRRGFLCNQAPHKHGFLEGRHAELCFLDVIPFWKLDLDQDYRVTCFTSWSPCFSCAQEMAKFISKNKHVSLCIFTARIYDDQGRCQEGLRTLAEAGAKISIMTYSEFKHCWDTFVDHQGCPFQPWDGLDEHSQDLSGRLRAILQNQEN
Sequence of 3',5'-cyclic-AMP phosphodiesterase 4B (Homo sapiens) (Q07343 whole entry, looked up): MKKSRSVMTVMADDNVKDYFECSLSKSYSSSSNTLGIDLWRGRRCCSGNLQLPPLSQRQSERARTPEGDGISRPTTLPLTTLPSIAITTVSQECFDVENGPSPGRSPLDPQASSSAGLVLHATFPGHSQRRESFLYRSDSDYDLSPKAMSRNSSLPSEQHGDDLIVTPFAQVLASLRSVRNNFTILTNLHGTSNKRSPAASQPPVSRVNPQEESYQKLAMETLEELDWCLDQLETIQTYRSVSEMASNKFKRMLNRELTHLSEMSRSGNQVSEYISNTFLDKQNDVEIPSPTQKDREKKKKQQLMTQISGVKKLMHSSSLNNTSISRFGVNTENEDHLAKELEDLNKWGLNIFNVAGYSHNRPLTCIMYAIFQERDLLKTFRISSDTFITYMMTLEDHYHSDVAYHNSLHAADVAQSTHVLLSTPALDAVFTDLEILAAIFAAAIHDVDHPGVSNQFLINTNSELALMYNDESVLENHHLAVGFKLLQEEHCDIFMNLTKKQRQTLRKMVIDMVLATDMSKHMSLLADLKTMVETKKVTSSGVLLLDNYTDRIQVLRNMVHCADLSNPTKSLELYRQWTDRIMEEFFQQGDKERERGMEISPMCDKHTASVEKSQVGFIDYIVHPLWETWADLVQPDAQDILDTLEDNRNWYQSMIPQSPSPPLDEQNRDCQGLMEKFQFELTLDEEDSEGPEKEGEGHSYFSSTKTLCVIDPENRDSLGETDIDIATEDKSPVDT
Sequence of Cytochrome P450 2D6 (Homo sapiens) (P10635 whole entry, looked up): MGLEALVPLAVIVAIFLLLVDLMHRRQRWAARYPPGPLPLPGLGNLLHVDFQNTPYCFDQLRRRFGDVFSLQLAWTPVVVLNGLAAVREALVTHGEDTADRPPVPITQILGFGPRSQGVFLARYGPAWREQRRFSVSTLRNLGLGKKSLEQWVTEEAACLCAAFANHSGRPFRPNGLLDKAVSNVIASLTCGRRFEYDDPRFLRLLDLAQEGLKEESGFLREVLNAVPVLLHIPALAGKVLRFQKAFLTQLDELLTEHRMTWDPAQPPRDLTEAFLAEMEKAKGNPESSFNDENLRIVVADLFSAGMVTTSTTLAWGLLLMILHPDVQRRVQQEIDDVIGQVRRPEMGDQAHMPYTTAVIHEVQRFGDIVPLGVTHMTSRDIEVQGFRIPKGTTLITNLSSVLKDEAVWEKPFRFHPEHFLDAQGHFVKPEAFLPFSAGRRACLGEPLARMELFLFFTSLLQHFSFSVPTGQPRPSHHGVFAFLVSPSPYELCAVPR
Sequence of Cytochrome P450 3A4 (Homo sapiens) (P08684 whole entry, looked up): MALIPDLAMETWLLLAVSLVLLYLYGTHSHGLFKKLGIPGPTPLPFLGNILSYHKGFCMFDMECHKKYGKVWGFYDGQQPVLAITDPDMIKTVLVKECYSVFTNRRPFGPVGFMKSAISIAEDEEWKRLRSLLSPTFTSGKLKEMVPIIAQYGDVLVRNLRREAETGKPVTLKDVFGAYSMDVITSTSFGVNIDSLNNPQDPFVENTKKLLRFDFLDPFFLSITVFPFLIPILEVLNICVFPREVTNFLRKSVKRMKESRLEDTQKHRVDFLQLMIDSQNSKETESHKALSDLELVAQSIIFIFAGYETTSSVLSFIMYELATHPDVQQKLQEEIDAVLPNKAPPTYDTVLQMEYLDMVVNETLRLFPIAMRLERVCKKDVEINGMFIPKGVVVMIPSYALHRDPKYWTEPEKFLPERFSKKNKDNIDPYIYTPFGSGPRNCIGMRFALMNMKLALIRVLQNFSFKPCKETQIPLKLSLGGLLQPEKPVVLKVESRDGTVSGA
Sequence of Cytochrome P450 1A2 (Homo sapiens) (P05177 whole entry, looked up): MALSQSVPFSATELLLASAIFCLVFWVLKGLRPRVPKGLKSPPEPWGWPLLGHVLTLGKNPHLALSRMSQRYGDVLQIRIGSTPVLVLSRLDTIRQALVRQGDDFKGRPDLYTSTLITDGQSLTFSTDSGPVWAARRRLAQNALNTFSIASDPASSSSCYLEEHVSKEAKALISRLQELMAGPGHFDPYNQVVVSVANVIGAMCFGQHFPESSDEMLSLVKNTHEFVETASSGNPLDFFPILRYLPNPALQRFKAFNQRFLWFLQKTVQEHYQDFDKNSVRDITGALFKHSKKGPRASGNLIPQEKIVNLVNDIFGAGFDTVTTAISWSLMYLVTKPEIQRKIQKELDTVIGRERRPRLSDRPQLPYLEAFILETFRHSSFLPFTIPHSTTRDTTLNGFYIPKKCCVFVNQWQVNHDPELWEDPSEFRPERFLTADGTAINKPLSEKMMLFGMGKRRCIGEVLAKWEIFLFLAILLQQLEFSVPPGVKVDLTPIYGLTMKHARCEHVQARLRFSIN
Sequence of Glucocorticoid receptor (Homo sapiens) (P04150 whole entry, looked up, the tested form may be a part): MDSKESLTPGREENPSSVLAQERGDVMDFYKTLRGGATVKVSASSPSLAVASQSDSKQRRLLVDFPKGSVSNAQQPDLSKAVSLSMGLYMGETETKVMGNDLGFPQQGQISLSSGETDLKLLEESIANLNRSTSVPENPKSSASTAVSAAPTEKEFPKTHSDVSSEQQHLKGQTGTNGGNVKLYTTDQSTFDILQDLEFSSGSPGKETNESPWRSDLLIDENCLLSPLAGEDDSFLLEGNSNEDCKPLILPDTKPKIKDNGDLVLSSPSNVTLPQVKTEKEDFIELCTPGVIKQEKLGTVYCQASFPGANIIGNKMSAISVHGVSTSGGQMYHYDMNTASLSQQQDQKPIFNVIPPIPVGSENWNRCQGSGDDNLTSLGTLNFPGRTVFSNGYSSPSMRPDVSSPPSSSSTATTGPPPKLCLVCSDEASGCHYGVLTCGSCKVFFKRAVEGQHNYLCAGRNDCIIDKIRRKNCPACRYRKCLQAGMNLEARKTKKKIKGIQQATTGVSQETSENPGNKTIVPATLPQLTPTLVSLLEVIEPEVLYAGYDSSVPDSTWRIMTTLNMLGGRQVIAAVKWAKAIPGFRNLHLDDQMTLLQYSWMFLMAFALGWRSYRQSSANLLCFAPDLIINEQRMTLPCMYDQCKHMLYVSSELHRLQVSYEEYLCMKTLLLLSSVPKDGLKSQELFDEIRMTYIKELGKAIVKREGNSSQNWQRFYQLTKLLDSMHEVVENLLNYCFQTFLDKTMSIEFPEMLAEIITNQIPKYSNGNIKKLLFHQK
Sequence of Cytochrome P450 2C9 (Homo sapiens) (P11712 whole entry, looked up): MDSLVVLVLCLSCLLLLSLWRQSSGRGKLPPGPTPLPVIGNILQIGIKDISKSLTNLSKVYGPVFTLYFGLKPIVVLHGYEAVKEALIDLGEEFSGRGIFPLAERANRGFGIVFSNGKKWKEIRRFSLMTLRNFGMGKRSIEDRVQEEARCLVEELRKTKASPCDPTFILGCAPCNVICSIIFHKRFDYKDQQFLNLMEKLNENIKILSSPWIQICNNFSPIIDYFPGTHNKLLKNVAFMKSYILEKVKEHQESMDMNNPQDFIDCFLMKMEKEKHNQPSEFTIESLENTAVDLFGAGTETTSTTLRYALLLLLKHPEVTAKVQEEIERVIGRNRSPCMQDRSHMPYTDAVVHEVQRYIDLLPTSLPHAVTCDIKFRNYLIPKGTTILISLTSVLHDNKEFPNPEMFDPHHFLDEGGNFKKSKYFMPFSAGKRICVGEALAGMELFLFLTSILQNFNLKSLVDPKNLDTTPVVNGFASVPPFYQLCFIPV
Sequence of Cytochrome P450 2C19 (Homo sapiens) (P33261 whole entry, looked up): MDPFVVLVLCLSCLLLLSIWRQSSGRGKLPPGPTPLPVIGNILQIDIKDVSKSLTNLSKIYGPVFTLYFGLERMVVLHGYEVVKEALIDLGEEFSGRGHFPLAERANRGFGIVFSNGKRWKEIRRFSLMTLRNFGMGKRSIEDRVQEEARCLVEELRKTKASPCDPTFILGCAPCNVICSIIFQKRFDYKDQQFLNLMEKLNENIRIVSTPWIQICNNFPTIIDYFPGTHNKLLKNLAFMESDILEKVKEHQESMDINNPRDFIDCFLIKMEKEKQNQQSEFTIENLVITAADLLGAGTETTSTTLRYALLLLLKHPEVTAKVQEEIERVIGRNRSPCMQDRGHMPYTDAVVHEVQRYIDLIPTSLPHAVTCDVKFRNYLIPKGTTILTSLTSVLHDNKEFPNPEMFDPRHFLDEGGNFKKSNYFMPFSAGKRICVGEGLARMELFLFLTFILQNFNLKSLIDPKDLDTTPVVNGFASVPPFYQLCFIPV
Sequence of Luciferin 4-monooxygenase (Photinus pyralis) (P08659 whole entry, looked up): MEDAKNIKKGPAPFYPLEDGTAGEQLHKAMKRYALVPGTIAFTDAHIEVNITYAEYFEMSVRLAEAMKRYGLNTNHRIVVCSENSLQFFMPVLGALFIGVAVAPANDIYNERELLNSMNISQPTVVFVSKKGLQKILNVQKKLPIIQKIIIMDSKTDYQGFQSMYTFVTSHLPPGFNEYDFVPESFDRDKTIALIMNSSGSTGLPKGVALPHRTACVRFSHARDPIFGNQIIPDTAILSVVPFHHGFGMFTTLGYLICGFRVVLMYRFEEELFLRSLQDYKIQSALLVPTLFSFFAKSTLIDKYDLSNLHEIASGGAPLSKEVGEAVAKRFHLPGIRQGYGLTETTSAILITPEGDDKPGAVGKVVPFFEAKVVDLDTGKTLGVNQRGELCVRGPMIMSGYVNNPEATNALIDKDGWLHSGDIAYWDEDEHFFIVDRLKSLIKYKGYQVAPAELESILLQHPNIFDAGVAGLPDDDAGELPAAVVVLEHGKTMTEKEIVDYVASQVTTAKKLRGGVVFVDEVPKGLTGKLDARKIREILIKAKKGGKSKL

Regarding `O=c1c(O)c(-c2ccc(O)c(O)c2)oc2ccccc12`, the Potency in test [1] was 0.251 µM (active); in test [2], over 46 µM; in [3], over 46 µM. For the same compound, the Potency result in [4] was “inactive”.

Consider `CC(=O)[C@H]1[C@H]2[C@H](C(=O)[C@@H]3OC[C@H]2O3)[C@@H]2c3ccccc3C=CN12`, for which the Potency is 31.6 µM (active) in test [1], over 46 µM in test [2] and over 46 µM in test [3]. Moreover, the Potency result in test [5], in [6] and in test [7] was “inactive” in each case.

As to `O=c1ccn([C@H]2O[C@H](CO)[C@@H](O)[C@@H]2O)c(=O)[nH]1`, the Potency result in test [1], in test [5], in test [6], in test [8] and in [7] was “inactive” each time. Moreover, the Potency in [2] is over 46 µM.

With `Cc1ccc2oc(-c3ccccc3)c(O)c(=O)c2c1`, the Potency in test [1] is 0.398 µM (active); in test [2], over 46 µM; in test [3] it was over 46 µM. Further, the Potency result in test [6], in test [8], in [9], in [7] and in test [10] was “inactive” each time. Further, in test [11], the compound was classed as inactive.

For `CC(C)C[C@H](NC(=O)[C@@H](NC(=O)N[C@@H](Cc1ccccc1)C(=O)O)[C@H]1CCN=C(N)N1)C(=O)N[C@H](C=O)Cc1ccccc1`, the Potency entry in test [1], in test [5], in test [8] and in test [7] was “inactive” in each case. Besides, the Potency in test [2] and in test [3] was over 46 µM throughout.

Turning to `CC(=O)[C@@H]1[C@H]2[C@@H](C(=O)[C@H]3OC[C@H]2O3)[C@@H]2C=Cc3ccccc3N12`, the Potency in test [1] was 31.6 µM (active); in test [2] it was over 46 µM; in [3] it was over 46 µM; in test [10] it was 5.01 µM (active). Further, the Potency result in [6] is “inactive”.

For `CC(C)=CCC/C(C)=C/COc1c2ccoc2cc2oc(=O)ccc12`, the Potency in [1] is 0.316 µM (active); in [2], over 46 µM; in [3], over 46 µM; in test [8], 0.0316 µM (active); in test [7], 0.0631 µM (active); in [10], 0.01 µM (active).

With `Cc1ccc(C(=O)[C@@H]2[C@@H]3[C@@H](C(=O)[C@@H]4OC[C@H]3O4)[C@@H]3C=Cc4ccccc4N23)cc1`, the Potency in test [1] is 15.8 µM (active); in [2], over 46 µM; in [3], over 46 µM; in test [8] it was 10 µM (active); in test [10] it was 15.8 µM (active). The Potency entry in [6] is “inactive”.

As for `O=c1cc(-c2ccccc2O)oc2c(O)c(O)ccc12`, the Potency was 2.51 µM (active) in [1]; over 46 µM in [2]; over 46 µM in [3]; 1.26 µM (active) in [8]; 15.8 µM (active) in [7]; 1.26 µM (active) in test [10]. Besides, the Potency entry in test [6] and in test [4] was “inactive” each time. Also, the outcome in [11] was inactive.

For `O=c1cc(-c2ccccc2O)oc2ccc3ccccc3c12`, the Potency in test [1] is 1 µM (active); in test [2], over 46 µM; in [3] it was over 46 µM; in test [7], 20 µM (active). In addition, the Potency result in [4] is “inactive”. For the same compound, the result in test [11] was inactive.

As for `CC1(C)CCC[C@@]2(C)[C@@H]1CC[C@]1(C)OC(=O)C[C@@H]21`, the Potency entry in [1], in test [5] and in test [7] was “inactive” throughout. Moreover, the Potency in test [2] and in test [3] was over 46 µM in each case.

In the case of `CC(C)OC(=O)c1cc2c(OC[C@@H](O)CNC(C)(C)C)cccc2[nH]1`, the Potency in test [1] is 31.6 µM (active); in [2], over 46 µM. For the same compound, the Potency entry in test [5] and in test [12] was “inactive” each time. The compound was classed as inactive in test [11].

In the case of `CC[C@@H]1[C@H]2CCCCN3[C@@H]2[C@@H](C[C@H]3[C@@H]2C[C@H](C)C(=O)O2)[C@@H]2[C@H]1OC(=O)[C@H]2C`, the results for the Potency in test [1], in [2] and in test [3] were 25.1 µM (active), over 46 µM and over 46 µM, respectively. Also, the Potency result in test [5], in test [6], in test [8] and in test [10] was “inactive” in each case.

For the compound `COc1cc2oc(-c3ccccc3)cc(=O)c2cc1OC`, the Potency was 0.2 µM (active) in test [1], over 46 µM in test [2], over 46 µM in test [3] and 15.8 µM (active) in test [9]. The Potency result in test [6], in test [8], in test [4] and in [7] was “inactive” throughout. For the same compound, the result in [11] was inactive.

Regarding `O=C(/C=C\c1ccc(O)c(O)c1)O[C@H]1C[C@@](O)(C(=O)O)C[C@H](O)[C@@H]1O`, the Potency result in [1], in [5], in [6], in test [8], in [7] and in test [10] was “inactive” each time. In addition, in test [2], the Potency is over 46 µM.
